Shown are actives, neighbours in structure and some others; about 1.7% of the full set was active somewhere.
GLP-1R agonist: activates the human GLP-1 receptor. P43220. HEK293 GLP-1R CRE-luciferase, luminescence, 4-6 h; cells express a hypersensitive GLP-1R form. Potency, µM (doses to about 45.6 µM), for the others: at the highest dose activation, usual class: activators. hit rate 0.007% among 380,000; also: % of control where 0% means no effect
Target sequence (P43220 whole entry, looked up): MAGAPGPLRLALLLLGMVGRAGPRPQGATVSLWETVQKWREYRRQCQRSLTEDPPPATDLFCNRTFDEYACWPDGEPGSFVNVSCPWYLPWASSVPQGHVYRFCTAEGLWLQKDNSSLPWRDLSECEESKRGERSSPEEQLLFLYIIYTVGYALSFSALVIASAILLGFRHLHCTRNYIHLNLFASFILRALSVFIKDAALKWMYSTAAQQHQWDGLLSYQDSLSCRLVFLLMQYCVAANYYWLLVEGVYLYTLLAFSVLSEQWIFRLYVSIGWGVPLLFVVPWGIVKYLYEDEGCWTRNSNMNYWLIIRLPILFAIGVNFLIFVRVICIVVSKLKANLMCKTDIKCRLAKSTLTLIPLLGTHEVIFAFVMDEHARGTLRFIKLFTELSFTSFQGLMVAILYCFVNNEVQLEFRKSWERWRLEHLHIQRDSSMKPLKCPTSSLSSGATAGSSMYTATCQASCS
GLP-1R inv ag: acts as inverse agonist at human GLP-1 receptor. P43220. HEK293 GLP-1R CRE-luciferase, luminescence, 24 h; GLP-1R form is constitutively active. Potency, µM (top dose mostly 38.3 µM), without a hit: top-dose activity change, negative = inhibition, actives largely listed as inhibitors. hit rate 1.6% among 410,000; also: % is scaled to controls: 0 for no effect and ±100 for the full control effect; nearly all actives have a fitted effect of over 55% in size
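Stable HEK293 clone (constitutively active GLP-1R + cAMP-response luciferase); 200 cells/uL plated, 12 h pre-culture, compound 24 hr, 37 deg C/5% CO2; detection reagent 12 min RT; luminescence.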
HEK293 tox: cytotoxicity in counter-screen for GLP-1R inverse agonists | hit rate 0.13% among 410,000 | Potency, µM (titrated, usually from 38.3 µM), inactives show at the top dose activity change, negative = inhibition, hits mostly inhibitors | AID 624418 | HEK293 cAMP-luciferase reporter cells, luminescence, 24 h;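 also: loss of luciferase light is scored as toxicity; % is scaled to controls: 0 for no effect and ±100 for the full control effect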
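Here, cytotoxicity is scored as loss of luminescence. The MLSMR collection was tested on cells seeded in medium containing 10% Nu serum, with a 24 hr compound exposure preceded by 12 hours of culture.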
PTHR1 agonist: PTHR1 (human) receptor agonism; Q03431; hit rate 0.075% among 410,000; Potency, µM (series often up to 115 µM), for the others: top-dose activation, most hits filed as activators; AID 743266; HEK293 GP2 PTHR1 cells, GloSensor cAMP luminescence, 1 h; also: nearly all actives have a fitted effect of over 55% in size
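HEK-293-derived GP2 cells expressing PTHR1 and a GloSensor cAMP reporter, 3,000/well, plated overnight, given luciferin plus IBMX (each 0.5 mM as added) for 1 h at 37 °C, then compound for 1 h at 37 °C. Luminescence was read after 15 min at room temperature.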
* hit, by the source's call; i = inactive; ? = inconclusive; / = no result given; [ ] = remark or other dose. Calls follow the shape of the dose curve; as a rule, active = well fitted curve in the direction sought with a large enough effect; inconclusive = small, poorly fitted or top-dose-only effect, or another doubt; inactive = no such curve, though single readings can be large; an effect the other way counts as inactive or inconclusive. Potency is read from the fitted curve at half-maximal effect.

SMILES | GLP-1R agonist | GLP-1R inv ag | HEK293 tox | PTHR1 agonist
O=C(COC(=O)c1ccc(OC(F)F)cc1)NCCCN1CCCC1=O | -2% | 6% | 4% | i
COc1ccccc1N(C)S(=O)(=O)c1ccc(C(=O)N(C)Cc2ccc(OC(F)F)cc2)cc1 | 2% | ? | 4% | -38%
CN(C)CCCN(C(=O)C1=COCCO1)c1nc2ccc(Br)cc2s1 | 0% | 2µM* | ? | -4%
Cc1nc2ccccc2c2oc(C(=O)Nc3ccc(C(C)C)cc3)cc12 | -2% | 7.9µM* | -29% | -67%
O=C(NCC1CCCCC1)c1cc(-c2cc(F)ccc2OCC2CCCO2)n[nH]1 (configuration not stated) | 13% | ? | -3% | i
C/C(=N\N=C(N)N)c1ccc(Cl)c(Cl)c1 | -2% | 8.9µM* | ? | -3%
O=C(CSc1cn(CC(=O)N2CCCCC2)c2ccccc12)NCc1ccccc1 | / | -28% | -11% | i
CCCOc1ccc(CCc2n[nH]c(=S)n2Cc2ccccc2)cc1 | 1% | 8.9µM* | -2% | -12%[57.5 µM]
N/C(=N\OC(=O)/C=C/c1ccccc1)c1ccc(Cl)cc1 | 11% | 5% | 11µM* | -5%
Cc1cc(NCCCN2CCOCC2)n2nc(C)c(-c3ccccc3)c2n1 | 26% | 4.5µM* | 0% | -13%
CCN(CC)CC(O)c1ccc2ccc3ccc(O)cc3c2c1 (configuration not stated) | -4% | 11µM* | ? | -24%
COC(=O)c1ccc(Cn2c(SCC(=O)Nc3ccc(F)cc3)nc3ccccc32)cc1 | / | 7% | 15% | i
c1ccc(CCNc2ncnc3scc(C4COc5ccccc5O4)c23)cc1 (configuration not stated) | -13% | 7.9µM* | ? | ?
Cc1nc2scc(C)n2c(=O)c1S(=O)(=O)N1CCN(c2ccc([N+](=O)[O-])cc2)CC1 | -4% | 28% | 8% | -23%
CCSc1nnc(NC(=O)NC(CC)(C(F)(F)F)C(F)(F)F)s1 | -30% | 7.1µM* | ? | -28%[57.5 µM]
CC1(C)CC(=O)c2cc(C(=O)NCc3ccco3)c(=O)n(-c3ccccc3)c2C1 | 15% | -29% | 1% | -13%[57.5 µM]
COc1ccc(-c2nc(-c3ccccc3)c(-c3cc([N+](=O)[O-])ccc3C)[nH]2)cc1OC | 5% | 5.6µM* | -4% | i
S=C(c1ccc(-c2ccc(Cl)cc2Cl)o1)N1CCCCC1 | 5% | 10µM* | -3% | -15%
COc1ccc(Cl)cc1NC(=O)C1Cc2cc(S(=O)(=O)N3CCCC3)ccc2N1C(C)=O (configuration not stated) | 3% | ? | -2% | -24%
Cc1cc(C)cc(C(=O)NCCCc2ccccc2)c1 | -4% | 11µM* | -7% | i
Cc1ccsc1CNCc1cc(Cl)ccc1O | 10% | 7% | 0% | -7%
CCCCn1c(N)c(N(CCOC)C(=O)CSCc2ccc(Cl)c(Cl)c2)c(=O)[nH]c1=O | 0% | -17% | 6% | -18%
O=C1CN(C(=O)c2ccc(Br)o2)C(c2ccc(F)cc2)c2cc(Cl)ccc2N1 (configuration not stated) | -4% | 3.5µM* | -11% | 6%[57.5 µM]
CCOC(=O)C(Sc1cc(-c2ccccc2)nc2ncnn12)C(C)=O (configuration not stated) | 1% | ? | 3.5µM* | i
CCC(CC)c1nnc(NC(=O)CCc2ccccc2OC)s1 | 8% | 2% | -3% | i
SMILES | GLP-1R agonist | GLP-1R inv ag | HEK293 tox | PTHR1 agonist
COc1ccc(NC(=O)C2Cc3cc(S(=O)(=O)N4CCCCC4)ccc3N2C(C)=O)cc1Cl (configuration not stated) | -3% | 10µM* | -5% | -14%
COC(=O)c1cc(NC(=O)CC2SC(=Nc3ccccc3)N(CCc3c[nH]c4ccccc34)C2=O)cc(C(=O)OC)c1 (configuration not stated) | -13% | 4.5µM* | ? | i
O=C(c1cc2c(s1)CCCC2)N1CCN(Cc2ccc3c(c2)OCO3)CC1 | 6% | 13µM* | -25% | -9%[57.5 µM]
CC(C)[N+](C)(C)CC#CC(O)(c1ccccc1)c1ccccc1 | 0% | 5% | -8% | i
CN(C)c1nc(Nc2ccc(Cl)cc2)nc(OCC#N)n1 | 16% | -9% | 0% | -33%
CO/N=C/C(=N\Nc1ccccc1)C(=O)c1ccccc1 | 21% | ? | 12% | 6%
Cc1ccc(C(CNS(=O)(=O)c2ccc(Br)cc2)N2CCN(C)CC2)cc1 (configuration not stated) | -1% | 7.9µM* | -10% | -3%
CCc1ccccc1N(CC)C(=O)c1cc2c(s1)-c1ccccc1SC2 | / | ? | -4% | i
c1ccc(CCn2nnnc2C(c2cccs2)N2CCN(Cc3ccc4c(c3)OCO4)CC2)cc1 (configuration not stated) | -1% | 7.1µM* | ? | -14%
CCN1CCN(C(c2cccs2)C(C)NS(=O)(=O)c2ccc(Br)cc2)CC1 (configuration not stated) | -4% | 11µM* | ? | 2%
COc1ccccc1NS(=O)(=O)c1cccc(C(=O)N2CCN(C/C=C/c3ccccc3)CC2)c1 | -5% | ? | -15% | -17%
CC1CCCCN1C(=O)C1CCN(c2nc(-c3ccccc3)nc3c2CCC3)CC1 (configuration not stated) | -3% | 8.9µM* | ? | ?
CC1=C(C(=O)Nc2ccccc2)C(c2ccc[nH]2)n2ncnc2N1 (configuration not stated) | / | 14% | -5% | i
O=C(OCc1cn([C@H]2CN(C(=O)C3CCCCC3)[C@@H](c3ccc(Cl)cc3)C[C@@H]2O)nn1)c1ccccc1 | 1% | 11µM* | -17% | -34%
CCOC(=O)c1cc(-c2cccs2)nc2c1c(C)nn2-c1ccccn1 | 16% | ? | 3.5µM* | -5%
O=C1COc2ccc(C(=O)CSc3ccccc3C(=O)O)cc2N1 | -1% | 1% | 15% | -1%

Compound activity (PubChem BioAssay)
